# Sampled rows, rich in hits. Any-hit rate of the full collection: about 8.3%.
# MCF10A rerep = inducers of DNA re-replication in MCF 10A breast cells. AID 624296. MCF 10A DNA re-replication, Hoechst nuclear intensity, 48 h. 350,000 compounds, 2.9% hits. Potency, µM (series often up to 46.1 µM), most hits filed as activators; note: nearly all actives have a fitted effect of over 50% in size
# VP16 counter = counter-screen for ROR gamma inhibitors: Gal4-VP16 reporter | Drosophila S2 Gal4-VP16 UAS-luciferase, luminescence, 20 h | Potency, µM (doses to about 53.6 µM), hits mostly inhibitors | 310,000 compounds, 3.5% hits;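 note: Gal4-VP16 expression switched on by copper sulfate through the metallothionein promoter; nearly all actives have a fitted effect of over 50% in size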
# BCR signal inh = chronic active BCR signaling inhibition; 340,000 compounds, 0.05% hits; Potency, µM (doses to about 46.1 µM), most hits filed as inhibitors; ABC-DLBCL IkBa-CBG/CBR reporter, luminescence ratio, 4 h; active = well fitted inhibition curve with a large enough effect in the signal ratio, with a control signal flat, not every such curve was filed as active; inconclusive = small, poorly fitted or top-dose-only effect, or effect the other way, or a change in a side signal; the % refers to the signal ratio
#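 TMD8 human ABC-DLBCL cells with doxycycline-inducible IκBα–green luciferase fusion and unfused red luciferase, in 0.5% FBS medium; compounds up to 46 uM, 4 h at 37C. Green/red luminescence ratio, filter-overlap corrected, fitted to concentration-response curves.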
# Giardia kill = Giardia lamblia killing. AID 540267. Giardia lamblia trophozoite viability. 340,000 compounds, 0.15% hits. activity change, % at 7.66 µM, hits read low; in the data active = activity change below about -80%; inconclusive = between about -30% and that limit;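 note: parasites exposed to compound for two days anaerobically before the ATP read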
#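 Killing of trophozoites was scored by loss of ATP luminescence after a 48 hrs anaerobic exposure to compounds at 37 deg C, using 100 cells per well.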
# RORg inh = inhibitors of mouse ROR gamma transcriptional activity. 310,000 compounds, 5.4% hits. Potency, µM (titrated, usually from 53.6 µM), actives largely listed as inhibitors. P51450. Drosophila S2 Gal4-RORgamma UAS-luciferase reporter, 20 h. AID 2551; note: nearly all actives have a fitted effect of over 60% in size
# Target sequence (P51450 whole entry, looked up, the tested form may be a part): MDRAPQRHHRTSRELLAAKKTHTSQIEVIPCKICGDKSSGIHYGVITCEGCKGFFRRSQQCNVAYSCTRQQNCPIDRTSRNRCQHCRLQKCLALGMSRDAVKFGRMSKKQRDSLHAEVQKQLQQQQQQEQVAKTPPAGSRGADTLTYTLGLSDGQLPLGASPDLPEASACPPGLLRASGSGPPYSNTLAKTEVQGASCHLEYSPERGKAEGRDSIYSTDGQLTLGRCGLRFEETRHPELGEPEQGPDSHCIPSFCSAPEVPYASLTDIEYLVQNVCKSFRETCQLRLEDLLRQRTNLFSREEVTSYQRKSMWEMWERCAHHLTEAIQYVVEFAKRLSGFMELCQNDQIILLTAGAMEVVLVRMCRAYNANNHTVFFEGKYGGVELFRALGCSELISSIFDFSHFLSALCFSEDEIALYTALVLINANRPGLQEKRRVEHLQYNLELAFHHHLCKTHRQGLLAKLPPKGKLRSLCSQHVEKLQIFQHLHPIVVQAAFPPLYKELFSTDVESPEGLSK
#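 Stable Schneider cell line, Gal4 DNA-binding domain fused to ROR gamma, UAS-luciferase. Cmpd 1 hr RT → CuSO4 700 uM final → 20 hr RT → luciferase reagent 10 min → luminescence.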
# SW480 rerep = induces DNA re-replication in SW480 colon adenocarcinoma cells | 340,000 compounds, 1.8% hits | Potency, µM (titrated, usually from 46.1 µM), usual class: activators | AID 624297 | SW480 DNA re-replication, Hoechst DNA content imaging, 48 h; note: nearly all actives have a fitted effect of over 55% in size
#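 DNA re-replication was detected as more nuclei of elevated Hoechst intensity after 48 hr exposure to compound (23 nL pinned per well of 250 cells).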
# A number is an active result; 0 = inactive; ? = inconclusive; - = no result shown; [ ] = dose if it differs, or a comment. Unless noted, calls come from the whole dose curve; as a rule, active = well fitted curve in the direction sought with a large enough effect; inconclusive = small, poorly fitted or top-dose-only effect, or another doubt; inactive = no such curve, though single readings can be large; an effect the other way counts as inactive or inconclusive.
SMILES,MCF10A rerep,VP16 counter,BCR signal inh,Giardia kill,RORg inh,SW480 rerep
COC(=O)c1sc(N2CCCCC2)c(C#N)c1N,0,0,0,0,0,0
COc1ccc(-c2[nH]c(-c3cc(OC)c4c(c3)OCO4)nc2-c2ccccc2)cc1,13µM,0,?,0,?,0
O=C(O)COCC(=O)N1CCCN(c2nccc(C(F)(F)F)n2)CC1,0,0,0,0,0,0
COc1cc(C(=O)N/N=C(\C)c2ccc(NC(=O)Cc3ccccc3)cc2)ccc1O,0,0,?,0,0,0
COc1ccc(NC(=O)CN2CCC(C(=O)c3ccc(C)cc3)CC2)c(OC)c1,?,0,0,0,?,0
COc1ccc(OC)c(C2C(C(=O)c3ccccc3)=C(C)Nc3nc4ccccc4n32)c1 (configuration not stated),0,0,0,0,7.08µM,0
COc1ccc(N2CCN(C(=O)CCNS(=O)(=O)c3ccccc3)CC2)cc1,26µM,0,0,0,0,0
COc1ccc(CCNC(=O)C2CCN(S(=O)(=O)N3CCC(C)CC3)CC2)cc1OC,0,0,?,0,0,0
Cc1cc(C(=O)N/N=C2/CC(C)CC(C)(C)C2)c(C)o1 (configuration not stated),0,0,?,0,0,0
CC(C)(C)c1ccc(CSc2nc(N)cc(=O)[nH]2)cc1,0,7.9µM,0,0,0,0
O=C(NCC1CC1(Cl)Cl)Nc1ccc(Cl)c(Cl)c1 (configuration not stated),18µM,0,?,0,?,?
C=C1CCC(C)C(C)(CCC2=CCOC2=O)C/C=C\C=C/1C(=O)O (configuration not stated),0,0,0,0,?,0
Cn1c(/C(C#N)=C/c2ccc(O)cc2)nc2ccccc21,0,0,?,0,0,0
Cc1cc(C2C(=O)c3ccccc3C2=O)c(C)c(C)c1C,0,0,0,0,0,0
COc1ccc(C(=O)NCC(=O)N/N=C(\C)Cc2ccccc2)cc1,0,?,?,0,0,0
CCNC(=S)Nc1cc(C)ccn1,0,5.6µM,0,0,2.5µM,0
Cc1ccc(-n2c(N)c(-c3nc4ccccc4n3C)sc2=S)cc1,0,?,?,0,5µM,0
COc1ccc(/C(=N/Nc2ncnc3ccccc23)C(=O)O)cc1,0,0.501µM,0,0,0.282µM,?
O=C(CSc1ncc(-c2ccccc2)nn1)NCc1ccco1,0,0,0,0,0,0
Cc1ccc2c(c1)C(=O)[C@]1(O)CCN(c3ccccc3)C1=N2,-,0,-,-,0,-
Cc1cccc(-n2c(CCn3nc(C)c([N+](=O)[O-])c3C)n[nH]c2=S)c1,0,0,?,0,13µM,0
O=C1c2ccccc2CC1Sc1nnc(-c2ccncc2)o1 (configuration not stated),0,?,0,0,0,0
COc1ccc(C(=O)NCCC2=CCCCC2)cc1,0,?,?,0,13µM,0
Cc1cn(C2CC3OCC(NC(=O)C(NC(=O)OC(C)(C)C)C(C)OCc4ccccc4)C3O2)c(=O)[nH]c1=O (configuration not stated),-,0,-,0,0,-
CC1=NN(C(=O)c2ccc(Cl)cc2)C(O)(c2ccccc2)C1 (configuration not stated),15µM,13µM,?,0,10µM,?
CCNc1nc(N)c(C(=O)c2ccc(Cl)s2)s1,0.92µM,?,?,0,0,?
O=S(=O)(Cc1cc(NCc2ccccc2)nc(-c2ccccn2)n1)c1ccccc1,0,?,0,0,4.5µM,0
COc1cccc(CN(Cc2ccco2)C(c2ccc(F)cc2)c2nnnn2C(C)(C)C)c1 (configuration not stated),?,2.8µM,0,0,0,0
O=C1C(=O)N(c2ccccn2)C(c2cccc([N+](=O)[O-])c2)/C1=C(/O)c1ccc(Br)cc1 (configuration not stated),0,0,0,0,0,0
CC(=C/c1ccc(C(C)C)cc1)/C=N/NC(=O)c1ccncc1,20.6µM,0,0,0,0,0
